Measured values as given in PubChem BioAssay (NCI).
This is part of a sample that, as a whole, favours compounds with a hit. Of some 83,000 tested, about 20% had one in any assay.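 Testing used 96-well plates and a 48-hour single-concentration exposure. Example: -40 means 40% of the starting cells died.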 Activity calls are given as the source filed them. Rule for the calls: active = growth percent below 10; inactive = the rest.

system: HL-60(TB) leukemia; assay: NCI-60 one-dose screen, 48 h (100 = growth as untreated, 0 = no growth, -100 = all killed); conditions: 10 µM unless noted

Structure (SMILES) | growth
CCOC(=O)CC1CSC(N/N=C(/C)c2cccc(C(F)(F)F)c2)=N1 (stereo unspecified) | 101% (inactive)
C#Cc1cccc(Oc2ccc(NC(=O)CCl)cc2)c1 | 0.122% [8.25 µM] (active)
COc1cc(CN2CCO[C@H](COc3cccc(F)c3)C2)ccc1Cl | 26.3% (inactive)
COc1cc(/C=C2\C(=O)Nc3ccccc32)cc(OC)c1O | 1.88% (active)
CCCOc1ccc(/C=N/Nc2cc(C)nc3ccc(Br)cc23)cc1 | 55.3% (inactive)
Nc1nc2ncc(CCNc3ccc(C(=O)O)cc3)nc2c(=O)[nH]1 | 58.2% (inactive)
NC(Cc1ccc(O)c([N+](=O)[O-])c1)C(=O)O (stereo unspecified) | 114% (inactive)
COc1ccc(S(=O)(=O)NCCNc2nccc(-c3c(-c4ccccc4)nc4sccn34)n2)cc1 | 25.4% (inactive)
Nc1nc(Cl)c2c(C(F)(F)F)cn(CC3CCNCC3)c2n1 | 25.5% (inactive)
CCn1cc(-c2[nH]c(=S)ncc2-c2ccc(Cl)cc2)c(-c2ccc(Br)cc2)n1 | 117% (inactive)
CCOC(=O)c1c(-c2ccc(O)cc2)c(C#N)c2c(C#N)c(N)nn2c1N | 22.5% (inactive)
C[N+](C)(C/C=C/c1ccccc1)Cc1ccccc1 | 92.6% (inactive)
C=CCn1c(SCC(=O)Nc2ccc(C(=O)/C=C/c3ccc(OC)cc3)cc2)nnc1-c1ccc(OC)c(OC)c1 | 58.5% (inactive)
COc1ccc(CNCCN2C(=O)c3ccc4c5c(ccc(c35)C2=O)C(=O)N(CCNCc2ccc(OC)cc2)C4=O)cc1 | -63.4% (active)
Cc1c(Cl)cccc1NC(=O)c1sc2nc3c(cc2c1N)CCCCCC3 | -15.9% (active)
O=[N+]([O-])/C(=C/c1ccccc1)c1ccccc1 | 85.6% (inactive)
COc1ccc(Cc2cc(-c3ccccc3C)n[nH]c2=O)cc1 | 92.4% (inactive)
O=c1c2c(c3ccccc3n1-c1ccccc1)NC(=S)NC2c1ccc(Cl)cc1 (stereo unspecified) | 22.1% (inactive)
Cc1c(Cl)cccc1C(=O)Nc1nc2c(s1)CN(C(=O)c1ccc(C(F)(F)F)cc1)CC2 | -21.8% (active)
CN(C)CCCC1(c2ccc(F)cc2)OCc2cc(-c3cc4ccccc4s3)ccc21 (stereo unspecified) | 22.3% (inactive)
O=C1C(c2ccccc2)C2C=CC(C2)N1O (stereo unspecified) | 93% (inactive)
CCN(CC)c1ccc2nc3c4ccccc4c(=NC(=O)c4ccccc4-c4c5ccc(N(CC)CC)cc5[o+]c5cc(N(CC)CC)ccc45)cc-3oc2c1 | -69.7% (active)
CS(=O)(=O)N1CCc2c(-c3cnc(N)nc3)nc(N3CCOCC3)nc21 | 34.9% (inactive)
CN(C)CCN(C)CC(C)(C)C(=O)/C=C/c1ccc(Cl)c(Cl)c1 | -41.9% [100 µM] (active)
N#C/C(=C/N1C(=O)/C(=C/c2ccc([N+](=O)[O-])cc2)SC1=S)c1nc2ccccc2s1 | 93.3% (inactive)
O=S(c1ccccc1)c1ccc2nnnn2n1 (stereo unspecified) | 42.5% (inactive)
